Data on 47 molecules can be found in PubChem BioAssay AID434970 (Sanford-Burnham Center for Chemical Genomics, 2010).

The campaign covered roughly 11,000 compounds. About 310 (2.8%) were called active. Cut-off read from the data, not from the text of the source: active = activity change below about -85%; inactive = the rest. This excerpt belongs to a sample that is enriched for actives.

The test system of this assay is intestinal alkaline phosphatase [Mus musculus]. Briefly: activators of mouse IAP, confirmation, biochemical, luminescence, single concentration (AID 434970). Conditions: purified mouse IAP, CDP-Star luminescence, 30 min, at 10 µM; activation factor: measured here: IAP activation factor, stronger effect = higher value; activity change, negative = activation: stronger effect = lower value.
With `O=C(Nc1cccnc1)Nc1cc(Cl)cc(Cl)c1`, the activation factor turned out to be 1.69 and the activity change, negative = activation is -68.7% (inactive).

`CCOc1ccccc1NC(=O)c1cccc(NC(=O)CC(c2ccccc2)c2ccccc2)c1`: the activation factor was 1.39 and the activity change, negative = activation was -39.4% (inactive).

Regarding `N#CCCn1c(=S)[nH]c2ccccc21`, the activation factor stood at 0.98 and the activity change, negative = activation is 2% (inactive).

With `COC(=O)C(NC(=O)CCc1c(C)nc2ncnn2c1C)C(C)C` (centres undefined), the activation factor was found to be 0.949 and the activity change, negative = activation is 5.15% (inactive).

Take `O=C(NCCc1ccc(F)cc1)N1CCOCC1`: the activation factor came out at 1.01 and the activity change, negative = activation was -0.6% (inactive).

Take `CCOc1ccc(CCNC(=O)c2cc(-c3ccccc3)c(N3CCOCC3)s2)cc1`: the activation factor is 2.1 and the activity change, negative = activation was -110% (active).

In the case of `CCOc1ccccc1N(CC(=O)Nc1ccc(C)cc1)S(C)(=O)=O`, the activation factor stood at 0.98 and the activity change, negative = activation is 2.05% (inactive).

As to `COC(=O)CCN(C(=O)C1C2CC3CC(C2)CC1C3)c1ccccn1` (centres undefined), the activation factor worked out at 0.948 and the activity change, negative = activation is 5.2% (inactive).

`COc1ccc(-n2c(COc3ccccc3)nnc2SCC(N)=O)cc1`: the activation factor is 0.967 and the activity change, negative = activation was 3.3% (inactive).

For the molecule `CN(C)CCCNC(=O)C[C@H]1C[C@H](C(=O)N2CCCCC2)[C@@]2(CCc3ccccc3)c3[nH]c4cc(CCC(=O)N(C)C)ccc4c3CCN2C1=O`, the activation factor is 1.1 and the activity change, negative = activation was -10.1% (inactive).

With `O=C(NCc1ccc2c(c1)CCO2)Nc1cccc(C(F)(F)F)c1`, the activation factor is 2.44 and the activity change, negative = activation is -144% (active).

Consider `CCOC(=O)C1=CNS(=O)(=O)NC1c1cccc(O)c1` (centres undefined), for which the activation factor worked out at 1.05 and the activity change, negative = activation was -5.15% (inactive).

As for `COc1ccc(OC)c(S(=O)(=O)N2CCC(C(=O)NC(C)c3ccccc3)CC2)c1` (centres undefined), the activation factor came out at 1.03 and the activity change, negative = activation is -3.4% (inactive).

With `COc1cc(NC(=O)NCC2CCN(Cc3ccccc3C)CC2)cc(OC)c1OC`, the activation factor was found to be 2.9 and the activity change, negative = activation is -190% (active).

With `COc1ccccc1CNC(=O)C1(NC(=O)Nc2ccc(C)cc2)CCCCC1`, the activation factor is 3.44 and the activity change, negative = activation was -244% (active).

On to `CCc1cc(Cn2nc(-c3ccccc3)cc2C(=O)NCc2cccs2)on1`, for which the activation factor was 1.89 and the activity change, negative = activation is -88.9% (inactive).

For `CCN(CC)C(=O)[C@H]1CC(CC(=O)NC/C=C(\C)CCC=C(C)C)C(=O)N2CCc3c([nH]c4ccc(OC)cc34)[C@]12C` (some centres undefined), the activation factor was 1.25 and the activity change, negative = activation was -24.9% (inactive).

In the case of `O=C(Nc1cc(Cl)cc(Cl)c1)N1CCCC1`, the activation factor came out at 1.62 and the activity change, negative = activation is -62.2% (inactive).

Take `Cc1cccc(C)c1NC(=O)CS(=O)CC(=O)NC1CCCc2ccccc21` (centres undefined): the activation factor turned out to be 1.11 and the activity change, negative = activation is -11.2% (inactive).

On to `CCC(C)NC(=O)Nc1ccc2c(c1)N(C)C(=O)c1ccccc1S2` (centres undefined), for which the activation factor was determined as 2 and the activity change, negative = activation was -100% (active).

Consider `CCCN1CCN(C(=O)c2cn(CC(C)C)c(=O)c3cc(OC)c(OC)cc23)CC1`, for which the activation factor was found to be 1.04 and the activity change, negative = activation is -4.4% (inactive).

On to `C=CCn1c(=O)c2ccccc2n2c(Sc3nnnn3-c3ccccc3)nnc12`, for which the activation factor was 1 and the activity change, negative = activation is -0.35% (inactive).

In the case of `COc1ccc(CCNC(=O)c2ccc(Cl)cc2)cc1`, the activation factor was 1.08 and the activity change, negative = activation was -8.2% (inactive).

For the molecule `CC(C)c1ccc(NC(=S)NCc2ccc3c(c2)OCO3)cc1`, the activation factor was found to be 1.36 and the activity change, negative = activation is -36.3% (inactive).

As to `CCNC(=O)C1CCN(S(=O)(=O)c2ccc(F)cc2)CC1`, the activation factor turned out to be 0.998 and the activity change, negative = activation was 0.15% (inactive).

For `Clc1ccc2nc(C3CCN(Cc4nnnn4C4CCCCC4)CC3)[nH]c2c1`, the activation factor is 1.15 and the activity change, negative = activation is -14.6% (inactive).

Take `S=C(NCCCc1ccccc1)Nc1ccccc1Cl`: the activation factor was found to be 1.26 and the activity change, negative = activation was -26.2% (inactive).

As to `O=C(CCl)Oc1ccc2occ(C(=O)c3cccs3)c2c1`, the activation factor amounted to 0.89 and the activity change, negative = activation is 11% (inactive).

With `Cc1cc(C)c2c(-n3cccc3)c(C(=O)NNS(=O)(=O)c3ccc(Br)cc3)sc2n1`, the activation factor was 0.865 and the activity change, negative = activation is 13.5% (inactive).

On to `COc1cccc(C(=O)OCC(=O)Nc2ccccc2N2CCOCC2)c1`, for which the activation factor was found to be 0.909 and the activity change, negative = activation is 9.1% (inactive).

For the molecule `CC[C@]12c3[nH]c4cc(CCC(=O)N(C)C)ccc4c3CCN1C(=O)[C@@H](CC(=O)NCCCN(C)C)C[C@@H]2C(=O)N1CCN(C(=O)C2CC2)CC1`, the activation factor amounted to 1.05 and the activity change, negative = activation was -4.6% (inactive).

Consider `Cn1c(=O)c2c(nc(NC3CCCCC3)n2CC(=O)C23CC4CC(CC(C4)C2)C3)n(C)c1=O`, for which the activation factor stood at 5.65 and the activity change, negative = activation is -465% (active).

For `CCOc1ccc(-n2c(SCC(=O)NCc3ccco3)nc3c(c2=O)SCC3)cc1`, the activation factor was 0.865 and the activity change, negative = activation is 13.5% (inactive).

Take `CCN(CC)C(=O)CSc1nc(-c2cccs2)cc(-c2cccs2)c1C#N`: the activation factor is 0.778 and the activity change, negative = activation was 22.2% (inactive).

On to `S=C(NCCCc1ccccc1)Nc1ccc(Br)cc1`, for which the activation factor was 1.72 and the activity change, negative = activation was -71.9% (inactive).

Consider `CC(=O)NC1CC2CCCC(C1)N2C(=O)Nc1ccc(Cl)c(C(F)(F)F)c1` (centres undefined), for which the activation factor is 1.13 and the activity change, negative = activation was -13% (inactive).

With `O=C(Cc1c[nH]c2ccccc12)Nc1nc2ccccc2[nH]1`, the activation factor came to 0.845 and the activity change, negative = activation is 15.5% (inactive).

For `Cc1ccc(SCC(=O)Nc2ccc(N3CCN(C)CC3)c(F)c2)c(C)c1`, the activation factor is 1.13 and the activity change, negative = activation was -13% (inactive).

Consider `CCN(CC)CCNC(=O)c1ccc(NC(=O)Nc2cccc3ccccc23)cc1`, for which the activation factor was found to be 2.6 and the activity change, negative = activation is -160% (active).

Take `CSc1nc2n(n1)C(c1cccc(F)c1)C(C(=O)Nc1ccc(C)cc1C)=C(C)N2` (centres undefined): the activation factor is 0.93 and the activity change, negative = activation is 6.95% (inactive).

Turning to `C=CCn1cc(CN2CCC(C(=O)Nc3cccc(-c4cccc(Cl)c4)c3)CC2)c(C)n1`, the activation factor is 3.74 and the activity change, negative = activation was -274% (active).

Consider `CCOC(=O)c1ccc(NC(=S)NCCc2ccccc2F)cc1`, for which the activation factor came to 1.3 and the activity change, negative = activation is -29.6% (inactive).

In the case of `CCn1c2ccccc2c2cc(NC(=O)C3CCN(S(=O)(=O)c4cccs4)CC3)ccc21`, the activation factor was determined as 1.53 and the activity change, negative = activation was -52.7% (inactive).

Turning to `Cc1ccc(CNC(=O)c2ccc(NC(=O)CCS(=O)(=O)c3cccs3)cc2)cc1`, the activation factor was found to be 0.978 and the activity change, negative = activation is 2.15% (inactive).

With `Cc1cc(C)nc(N2CCC(C(=O)NCc3cccc(C(F)(F)F)c3)CC2)n1`, the activation factor is 0.95 and the activity change, negative = activation is 5.1% (inactive).

On to `CCOC(=O)c1ccc(NC(=O)C2CCN(S(=O)(=O)CC)CC2)cc1`, for which the activation factor came out at 0.952 and the activity change, negative = activation is 4.8% (inactive).

On to `CC[C@@H]1C(c2cccc(C)c2)=NN(c2ccccc2)[C@H]1C(=O)N1CCOC1=O`, for which the activation factor is 1.14 and the activity change, negative = activation was -14.2% (inactive).
